In the supplement of paper PMC6555819:

Key:
Test in all cases: PBM binding z-score (relative to random genomic background probes); higher = stronger binding; sequences stand for … in GC…GCGATTGACAGCGTAGAATGAAGG
[1] = system: FXR:RXRa (NR concentration 270 nM, RXRa partner concentration 90 nM)
Procedure, shortened: (§1)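 For binding z-scores, the reference was random background probes on custom Agilent 4×180K protein-binding microarrays. These arrays were incubated 1 h with ligand-free nuclear receptor dimers in PBS pH 7.4, 2% milk, 0.02% Triton X-100, 1 mM DTT, 0.2 mg/mL BSA and 0.4 mg/ml salmon testes DNA. Fluorescence was scanned after antibody detection of each partner (one per run) and regression-normalized.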

[2] = system: LXRa:RXRa (NR concentration 270 nM, RXRa partner concentration 90 nM)
Procedure, shortened: as §1

[3] = system: LXRa homodimer (NR concentration 270 nM)
Procedure, shortened: as §1

[4] = system: LXRb:RXRa (NR concentration 270 nM, RXRa partner concentration 90 nM)
Procedure, shortened: as §1

[5] = system: LXRb homodimer (NR concentration 270 nM)
Procedure, shortened: as §1

[6] = system: PPARa:RXRa (NR concentration 270 nM, RXRa partner concentration 90 nM)
Procedure, shortened: as §1

[7] = system: PPARg:RXRa (NR concentration 180 nM, RXRa partner concentration 90 nM)
Procedure, shortened: as §1

[8] = system: PPARg:RXRa 270nM:90nM, anti-RXR (NR concentration 270 nM, RXRa partner concentration 90 nM)
Procedure, shortened: as §1

[9] = system: PPARg:RXRa 30nM:10nM, anti-RXR (NR concentration 30 nM, RXRa partner concentration 10 nM)
Procedure, shortened: as §1

[10] = system: PPARg:RXRa 90nM:30nM, anti-RXR (NR concentration 90 nM, RXRa partner concentration 30 nM)
Procedure, shortened: as §1

[11] = system: PPARg:RXRa DBDmut IVT, anti-RXR (DBD mutation: RXRa K156A/R161A, NR concentration 270 nM, RXRa partner concentration 90 nM)
Procedure, shortened: as §1

[12] = system: PPARg:RXRa IVT, anti-PPARg (NR concentration 270 nM, RXRa partner concentration 90 nM)
Procedure, shortened: as §1

[13] = system: PPARg DBDmut:RXRa IVT, anti-PPARg (DBD mutation: PPARg1 K132A/R137A, NR concentration 270 nM, RXRa partner concentration 90 nM)
Procedure, shortened: as §1

[14] = system: PPARg DBDmut IVT, anti-PPARg (DBD mutation: PPARg1 K132A/R137A, NR concentration 270 nM)
Procedure, shortened: as §1

[15] = system: PPARg homodimer (NR concentration 180 nM)
Procedure, shortened: as §1

[16] = system: PXR:RXRa (NR concentration 270 nM, RXRa partner concentration 90 nM)
Procedure, shortened: as §1

[17] = system: PXR homodimer (NR concentration 270 nM)
Procedure, shortened: as §1

[18] = system: RARa:RXR (NR concentration 270 nM, RXRa partner concentration 90 nM)
Procedure, shortened: as §1

[19] = system: RARa homodimer (NR concentration 270 nM)
Procedure, shortened: as §1

[20] = system: RARb:RXRa (NR concentration 270 nM, RXRa partner concentration 90 nM)
Procedure, shortened: as §1

Sequence | PBM binding z-score [1] | PBM binding z-score [2] | PBM binding z-score [3] | PBM binding z-score [4] | PBM binding z-score [5] | PBM binding z-score [6] | PBM binding z-score [7] | PBM binding z-score [8] | PBM binding z-score [9] | PBM binding z-score [10] | PBM binding z-score [11] | PBM binding z-score [12] | PBM binding z-score [13] | PBM binding z-score [14] | PBM binding z-score [15] | PBM binding z-score [16] | PBM binding z-score [17] | PBM binding z-score [18] | PBM binding z-score [19] | PBM binding z-score [20]
TCGAGTAGGTTAGTCCGGGCATTCAGCCAACATA | -0.219 | 0.109 | 0.0222 | -0.106 | -1.05 | 0.14 | -0.395 | 0.281 | 0.992 | 0.409 | 1.83 | 1.17 | -0.501 | -0.393 | -0.627 | -0.337 | -0.362 | -0.0826 | -1.14 | 0.232
CGTCCAAAGTCAAGGTCAGTGAAAGAGACTCGAA | 2.34 | 2.12 | 0.643 | 1.74 | 0.209 | 2.8 | 0.614 | 1.04 | 0.0766 | 0.615 | 0.62 | 0.874 | -0.185 | -0.414 | 2.49 | 2.05 | 1.01 | 2.47 | 0.742 | 3.62
CCTGCTAGGGCATGGTCAGCTAATCTACAGTATG | -0.287 | -0.381 | -0.466 | -0.695 | -1.06 | -0.338 | 0.0735 | -0.381 | -0.463 | -0.375 | 1.27 | 0.942 | -0.789 | -1.21 | -0.604 | -0.584 | -0.686 | -0.414 | -0.802 | 1.43
GCTAGCAGGCCATTAGGGTCACTCAATGACGGGC | 1.78 | 1.35 | -0.158 | 1.47 | -0.982 | 2.54 | 1.2 | 1.3 | -0.267 | 0.446 | 1.02 | 1.61 | -0.521 | -1.36 | 0.4 | 2.86 | 1.38 | 2.85 | -0.0554 | 2.42
ATATGTATGTTAAGGGTCATTCAGGTTGGTTCGC | 4.05 | 4.15 | 3.41 | 4.46 | 1.5 | 5.66 | 8.29 | 7.83 | 8.13 | 8.7 | 3.13 | 4.91 | 2.02 | 1.65 | 2.83 | 4.73 | 2.03 | 4.22 | 1.18 | 3.31
TGAATGTGGTTATAAGATCAGGGAACGTTGCAAA | 0.123 | 0.222 | 0.268 | 0.397 | 0.612 | 0.12 | 0.237 | 0.617 | 0.803 | 1.15 | -0.328 | 0.343 | 0.967 | 1.11 | 0.749 | 0.00497 | 0.777 | -0.382 | 1.15 | 0.0382
ACAGACATGTGATGAAGGTAACTCAGGCTATCAT | 0.000592 | -0.0384 | -0.258 | -0.35 | -0.283 | -0.131 | 0.611 | -0.0726 | -0.0978 | 0.0328 | -0.334 | 0.139 | 0.595 | 0.868 | -0.0569 | -0.448 | -0.319 | -0.161 | -0.142 | -0.338
TCTGCTCGGTCAACGATGGTCAGCTAATCTGCTA | 0.568 | 0.372 | -0.251 | -0.449 | -0.425 | 0.275 | -0.279 | 0.898 | 1.25 | 1.09 | 1.1 | 1.1 | -0.37 | -0.828 | -0.45 | -0.246 | -1.09 | -0.0627 | -0.906 | 2.59
TCTCGTAGGACACGAAGGTCAGAGCTTTCCAGAG | 0.999 | 0.907 | 0.334 | 1.08 | -0.838 | 1.85 | 0.478 | 1.91 | 2.61 | 2.45 | 1.67 | 1.28 | -0.564 | -1.07 | 0.78 | 1.35 | -0.171 | 1.75 | -0.101 | 2.89
ATCTCTAGGTAAGACTCAGTACAGTGAAGAACGC | 0.589 | 0.377 | 0.528 | 0.101 | 0.88 | 0.1 | 0.293 | -0.0568 | 0.341 | 0.016 | 1.66 | 1.18 | 0.455 | 1.12 | 1.13 | -0.0434 | 0.717 | 0.344 | 1.32 | 0.147
TCTGCTAGGACAACGATGGTCAGCTAATCTGCTA | -0.541 | -0.708 | -0.957 | -0.773 | -0.823 | -0.569 | -0.0545 | 0.0795 | 0.983 | 0.581 | 0.636 | -0.317 | -0.808 | -0.587 | -1.47 | -0.66 | -1.33 | -0.497 | -0.832 | 0.175
TAGCCTAGGTTAGATCGGGCCAGTATACGCTATA | 0.436 | -0.519 | -0.629 | -0.408 | -0.862 | -0.226 | 0.102 | -0.562 | -0.333 | -0.187 | -0.639 | 0.069 | -0.497 | -0.751 | -0.958 | -0.294 | -0.619 | 0.00533 | -0.589 | 0.0949
GCTGCTAGGTCAGGTTGGTCCGCTAACGGGTACG | 1.45 | 0.788 | -0.309 | 0.439 | 0.221 | 1.46 | 0.195 | 0.764 | -0.421 | 0.25 | 2.43 | 2.33 | -0.695 | -0.237 | 0.526 | 0.421 | -0.826 | 0.786 | -0.467 | 3.27
TCTATTACTTGATTAGGGCAACCGAAACAGCGGA | 0.823 | 0.881 | 0.41 | 0.812 | 0.945 | 0.975 | 0.4 | 1.9 | 3.76 | 2.94 | 2.08 | 1.45 | 0.681 | 1.58 | 0.91 | 0.583 | 0.132 | 0.779 | 1.04 | 0.983
GCTAGCAGGCCAATTGGGTCACTCAATGACGGGC | -0.057 | -0.159 | -0.545 | -0.122 | -1.32 | 1.83 | 1.01 | 1.14 | -0.473 | 0.444 | 2.36 | 3.11 | -0.977 | -0.884 | -0.0833 | 0.184 | -0.704 | 0.585 | -0.664 | 1.54
